An excerpt weighted towards active compounds, which were near 1.2% of everything screened.
BJeLR lethal – kills HRASV12-expressing BJeLR cells; actives 0.17% (n = 300,000); AID 1554; BJeLR (HRASV12) viability, CellTiter-Glo ATP luminescence, 48 h; inhibition, % (test concentration not listed); in the data active means inhibition above about 50%
SSB-PriA inh – inhibitors of Klebsiella pneumoniae PriA binding to SSB C-terminal tail. actives 0.6% (n = 430,000). AID 1272365. inhibition, % at 33 µM. AlphaScreen SSBct-PriA binding, biotinylated peptide; in the data active means inhibition mostly above about 37%, no sharp cut-off; inactive means mostly below about 20%
3CLpro inhibitor – SARS-CoV 3CLpro protease inhibition. P0C6X7. recombinant SARS-CoV 3CLpro, quenched FRET peptide cleavage. inhibition, % at 6 µM. actives 0.14% (n = 290,000). AID 1706; in the data active means inhibition above about 12%
PrP UTR inh – suppresses PrP 5' UTR mRNA reporter expression; inhibition, % (concentration not given with the values); AID 488862; actives 0.35% (n = 340,000); cell-based PrP 5' UTR mRNA reporter, plate reader; in the data active means inhibition above about 52%
PrPC TRFRET – inhibitors of human cell surface prion protein PrPC; TR-FRET read-out; actives 0.43% (n = 370,000); AID 720596; inhibition, % at 13.8 µM; in the data active means inhibition above about 24%
Numbers stand for hits; n = inactive; x = no result given.

SMILES	BJeLR lethal	SSB-PriA inh	3CLpro inhibitor	PrP UTR inh	PrPC TRFRET
Cc1ccc(NS(=O)(=O)c2ccc3c(c2)NC(=O)CCS3)cc1F	n	n	n	n	n
CCCc1sc(N/N=C/c2ccccn2)nc1-c1ccc(F)cc1	61	x	n	n	x
Cc1onc(-c2ccccc2Cl)c1C(=O)NCCN1Cc2ccccc2C1=O	n	47.4	n	n	n
CCc1ccc(OCC(=O)Nc2cccc3c2CCCC3)cc1	n	51	n	n	n
O=[N+]([O-])c1ccccc1S(=O)(=O)N1CCc2ccccc2C1	n	n	n	n	n
COC(=O)c1ccc(C(=O)Nc2nc3ccc(C(C)C)cc3s2)cc1	x	n	x	x	x
OCCN1CCN(Cc2ccc(O)c3ncccc23)CC1	x	115.0	x	x	x
CNC(=S)N/N=C/c1ccc(-c2ccc(C(=O)O)cc2)o1	52	x	n	n	n
COc1cc(C(=O)NC(=S)Nc2cccc3c2C(=O)NC3=O)cc(OC)c1OC	x	n	x	x	x
COc1ccc(-c2ccc(SC)nn2)cc1	66	n	n	n	n
CSc1ccc(CC(=O)Nc2nnc(Cc3cccs3)o2)cc1	x	n	x	x	x
CSc1ccc([C@@H](O)CNS(=O)(=O)c2ccccc2Cl)cc1	x	n	x	x	x
CC1(C)CC(=O)c2c(nc(SCC(=O)Nc3nsc(-c4ccccc4)n3)c(C#N)c2-c2ccccc2)C1	59	n	n	n	n
CO[C@@](C)(CNC(=O)C(=O)Nc1ccc(C)c(N2CCCC2=O)c1)c1cccc(Cl)c1	x	n	x	x	x
O=C(Nc1ccc([N+](=O)[O-])cc1)Nc1ccc2c3c(cccc13)CC2	x	38	x	x	x
CCN(CC)C(=O)c1ccc2c(c1)C1C(Cl)C(Sc3ccccc3[N+](=O)[O-])CC1C(C(=O)O)N2 (stereo not given)	n	64	n	n	x
COc1ccc2nc(N=Cc3c(C)[nH]n(-c4ccc(C)cc4C)c3=O)sc2c1	x	47.8	x	x	x
O=C(NC[C@H](O)c1csc2ccccc12)c1nc2ccccc2s1	x	n	x	x	x
Cc1cc(NC(=O)Cc2ccc(S(C)(=O)=O)cc2)n(-c2nc3ccccc3s2)n1	x	n	x	x	x
O=C(CN1CCN(Cc2nc3ccccc3n2Cc2ccccc2)CC1)NCc1ccco1	x	n	x	x	x
Cc1ccnc(Nc2nc(-c3ccccn3)cs2)c1	x	147	x	x	x
COc1ccc(C2C(C#N)=C(N)Oc3n[nH]c(-c4ccccn4)c32)c(OC)c1OC (stereo not given)	n	69.7	n	n	n
COc1ccc(S(=O)(=O)C(CN)c2cccs2)cc1 (stereo not given)	x	n	x	x	x
CC(C)Nc1nc(C#N)nc(NC(C)C)n1	n	42	n	n	n
[O-][n+]1cccc2c(Br)cc(Br)c(O)c21	n	69	n	n	n
SMILES	BJeLR lethal	SSB-PriA inh	3CLpro inhibitor	PrP UTR inh	PrPC TRFRET
O=C(Nc1nc(-c2ccccn2)cs1)NC1CCCC1	x	130.0	x	x	x
CCOc1ccc2c(c1)C(C)=CC(C)(C)N2C(=O)Nc1ccccc1	n	44	n	n	x
c1ccc(NN=C2CCCc3ccccc32)nc1	x	n	x	x	x
CC(=O)Nc1ccc(S(=O)(=O)N2CC(c3nc4ccc(C)cc4[nH]3)C2)cc1	x	n	x	x	x
Cc1ccc(CCC(=O)Nc2ccc([N+](=O)[O-])cc2)o1	n	n	n	n	n
O=C1C(=C(O)c2ccccc2)C(=O)c2ccccc21	n	n	n	n	n
Cc1ccc(N/C(N)=N/c2nc(C)cc(N3CCCCC3)n2)c(C)c1	n	x	n	n	45
O=C1CC(C(F)(F)F)=NN1c1ccccc1	x	35	x	x	x
CSc1ccccc1C(=O)Nc1nnc(Cc2cccs2)o1	x	45	x	x	x
O=C(NCc1cccnc1)c1ccc(NC(=O)c2cccc([N+](=O)[O-])c2)cc1	79.3	n	n	n	n
CN(CC(=O)N1CCC(O)CC1)c1nc2c(C(F)(F)F)cccc2s1	x	n	x	x	x
CN(C(=O)C(=O)Nc1nc(-c2ccccn2)cs1)C1CCSC1 (stereo not given)	x	138.0	x	x	x
C=CC[n+]1c(C)csc1Nc1cccc(Br)c1	n	61	n	n	n
O=C(NCc1ccc(F)cc1)c1ccc(N2CCc3ccccc32)c([N+](=O)[O-])c1	n	73.7	n	n	n
Cn1c(=O)c2c(nc(NCc3ccc4c(c3)OCO4)n2Cc2ccccc2Cl)n(C)c1=O	n	n	n	n	n
CC(C)(O)/C=C/C(=O)C(C)(O)C1[C@H](O)C[C@@]2(C)C3CC=C4C(C[C@H](O)[C@@H](O)C4(C)C)[C@]3(C)C(=O)C[C@]12C (stereo not given in full)	x	n	x	x	x
CCCc1sc(NN=Cc2ccccn2)nc1-c1ccc(F)cc1	x	41	x	x	x
COc1ccc(Cn2c(SCC(=O)NCCC(C)C)nc3c(sc4ncccc43)c2=O)cc1	x	n	x	x	x
Cc1ccc(Cc2nnc(NC(=O)c3ccc(S(=O)(=O)N(C)C4CC4)cc3)o2)cc1C	x	n	x	x	x
COc1cccc(C=NNc2ccc(S(=O)(=O)O)cc2)c1O	x	n	x	x	x
COc1cccc(CNC(=O)Cc2cc(=O)[nH]c(SCc3ccccc3F)n2)c1	x	n	x	x	x
CSc1ncc(-c2ccc(C)cc2)n1-c1ccccc1C	x	58	x	x	x
O=C(CCc1ccccc1F)N1CCC(c2ccsc2)CC1	x	n	x	x	x
COc1ccc(C(=O)Nc2cc(C)nn2-c2nc3c(cnn3-c3ccc(C)c(C)c3)c(=O)[nH]2)cc1OC	x	91	x	x	x
Oc1ccc(CCc2ccccc2)c2cccnc12	x	x	x	x	n
SMILES	BJeLR lethal	SSB-PriA inh	3CLpro inhibitor	PrP UTR inh	PrPC TRFRET
CC(=O)N(C(C)=O)c1c(C#N)c(C)n(-c2ccccc2)c1C(=O)c1ccccc1	n	85.1	n	n	n
CC(=O)Nc1ccc(Nc2cc(-c3ccccc3)c3cc(Cl)ccc3n2)cc1	x	n	x	x	x
COc1ccccc1-n1cnc2cc(NCc3cccs3)ccc21	60	n	n	n	n
COc1cccc(CNC(=O)Cc2csc(Nc3cc(OC)ccc3OC)n2)c1	x	22	x	x	x
CC(C)Sc1ccc(CC(=O)NCCn2nc(C(F)(F)F)n(C)c2=O)cc1	x	n	x	x	x
COc1ccc(NC(=O)Cc2csc(Nc3cccc(C(F)(F)F)c3)n2)cc1OC	x	17	x	x	x
CN(C)CCCOc1ccc(Cl)cc1Br	n	51	n	n	n
CN(C1CC1)S(=O)(=O)c1ccc(C(=O)Nc2nnc(Cc3cccs3)o2)cc1	x	74	x	x	x
CC(=O)c1ccc(NC(=O)c2onc(C)c2Cl)cc1	n	n	n	n	n
Cc1nc(-c2ccccc2F)sc1CNC(=O)c1c(-c2ccccc2Cl)noc1C	x	n	x	x	x
CC1(C)CC(=O)C2=C(C1)NC1=C(C(=O)c3ccccc31)C2c1ccc(O)cc1 (stereo not given)	n	50	n	n	n
COc1cccc(NC(=O)CSc2ccc(-c3ccccn3)nn2)c1	x	76	x	x	x
CCC(C)Nc1c([N+](=O)[O-])cc(C)cc1[N+](=O)[O-] (stereo not given)	n	53.4	n	n	n
CC(=O)c1cccc(S(=O)(=O)N2CCCN(CCn3cccn3)CC2)c1	x	n	x	x	x
O=C(NNC(=O)c1cccn(Cc2ccc(F)cc2)c1=O)c1ccc(Br)o1	x	n	x	x	x
CN1CCc2c(sc3c2C(=O)NC(c2ccccn2)N3)C1 (stereo not given)	n	85	n	n	n
O=C(Nc1nc(-c2ccccn2)cs1)c1cc(Cl)ccn1	x	99	x	x	x

Bioassay records from PubChem.
